# The whole screen tested about 48,000 compounds, of which about 13,000 (27%) showed an effect of 50% or more. This is one part of the list.
# Tested on: Wolbachia pipientis
# Assay: Anti-Wolbachia Cell-Based Screen
# Assay type: functional
# Parameters: scale not given: in the data most compounds retested in dose-response had high values
# Conditions: 5 µM
row,SMILES,Percent Effect [%]
1,Cc1ccc(CN2CCc3c(COCC4CC4)nn(C)c3C2)s1.O=C(O)C(F)(F)F,115.6
2,Cn1c(C2CCCCN2C(=O)CN2CCCC2=O)nc2ccccc21 (centres undefined),3.336
3,CCS(=O)(=O)N1CCc2ccc(NC(=O)Nc3ccccc3C)cc21,122.8
4,CCc1cc(O)n2nc(C3CCCN3C(=O)c3ccccn3)cc2n1 (centres undefined),131.2
5,COCc1cccc(CNCc2c(C)nn(C)c2N2CCOCC2)c1,117.6
6,CN(C)C(=O)C1CN(Cc2ccc(C#N)cc2)c2ccccc2O1 (centres undefined),-2.727
7,CNc1cc(C(=O)N(C)Cc2cc(-c3cccs3)n[nH]2)ccn1,11.01
8,Cc1cc(C(=O)Nc2cnn(CC(=O)NC3CCCC3)c2)c(C)s1,2.888
9,O=C(NCc1cccnc1)[C@@H]1CC[C@@H]2[C@@H](CCN2c2ncccn2)O1.O=C(O)C(F)(F)F.O=C(O)C(F)(F)F,3.562
10,Cc1cnn(CCC(=O)N2CCCN(c3cccnn3)CC2)c1,7.961
11,Cc1ncsc1CN1CC[C@H]2OCC[C@@]2(C(=O)NC(C)C)C1.O=C(O)C(F)(F)F,3.331
12,COc1cc(C#N)ccc1OC12CCCN(CC1)C2 (centres undefined),107.4
13,CN1CCCC(C(=O)N2CCC(Oc3ncccn3)CC2)C1 (centres undefined),16.76
14,Cc1cc(CC(C)NC(=O)COc2ccc(F)cc2F)[nH]n1 (centres undefined),17.04
15,CCc1noc(CCC(=O)N2CCC(c3ccn[nH]3)C2)n1 (centres undefined),80.59
16,Cn1c(Cn2cccn2)nnc1C1CCCN(c2ccncc2F)C1 (centres undefined),5.271
17,Cc1nc(C)n(CC2CCCN(CCc3ccncc3)C2)n1 (centres undefined),-0.4528
18,O=C(Cc1ccsc1)NC1CCc2c(ccc(=O)n2CC2CC2)C1 (centres undefined),-22.09
19,CCN1CCn2nc(CCC(=O)N3CCCC3)cc2C1,0.2115
20,Cl.c1ccc(CNc2cc(C3CCCNC3)ccn2)nc1 (centres undefined),70.58
21,Fc1cccc(C2CCCCN2Cc2nc(-c3cnccn3)no2)c1 (centres undefined),-8.906
22,COc1cc2cc3c(nc2cc1OC)OCCN(Cc1cccs1)C3,120.6

row,SMILES,Percent Effect [%]
1,CNC(=O)c1cc(-c2ccccc2OC)[nH]n1,118.3
2,COc1cc(C(F)(F)F)sc1C(=O)O,103.8
3,Cc1nc(C)n(CC2CCCCN2Cc2nc3ccccc3o2)n1 (centres undefined),96.27
4,Cc1nc(N2CCOCC2)nc2c1CN(C(=O)Cc1ccccn1)CC2,6.226
5,CN1CCC(N(Cc2ccccc2)C(=O)c2ccn3cncc3c2)CC1,-5.801
6,CC(C)N1CCCC(CCCc2ccccn2)(C(=O)O)C1 (centres undefined),-10.26
7,CCN(CC)C(=O)c1ccc(COc2ccccc2C#N)o1,-6.305
8,O=C(NCC1(CO)CC1)c1cccc2ccccc12,-22.57
9,COc1ccccc1C1(CNc2nnc(C)c(C)c2C#N)CCOCC1,0.2404
10,COc1c(CNC2CCN(C(=O)C(C)C)CC2)c(C(C)C)nn1C,121.5
11,CCOC(=O)N1CCN(C(=O)c2sc(-c3ccccc3F)nc2C)CC1,4.725
12,CC(Cn1cncn1)NC(=O)c1cn(Cc2ccccc2F)nn1 (centres undefined),8.945
13,Cn1cccc1C(O)CNS(=O)(=O)c1ccccc1Br (centres undefined),6.296
14,CCn1ccnc1C1CCN(Cc2cccc(C)n2)CC1,-3.832
15,Cc1cc(N(Cc2ccccn2)C2CC2)n2nc(C(F)(F)F)nc2n1,23.9
16,NC(=O)NCC1CCCCN1C(=O)c1cc(F)cc(F)c1 (centres undefined),94.01
17,Cc1noc(C2CCN(c3oc(C)nc3C#N)CC2)n1,-7.205
18,CC1c2ncc(COCC3CCOCC3)n2CCN1Cc1cccnc1.O=C(O)C(F)(F)F.O=C(O)C(F)(F)F (centres undefined),-7.39
19,CNC(=O)C1Cn2ccnc2C2(CCN(C(=O)c3ccccn3)CC2)O1 (centres undefined),-8.502
20,CCNC(=O)NC[C@@H]1C=C(C)[C@H](CC(=O)NCCN(C)C)C[C@H]1C(C)C,-8.573
21,N#Cc1ccc(C(=O)N2CCCSCC2CN2CCCC2)cc1 (centres undefined),107.8
22,CCc1ccsc1C(=O)NC(C#N)CC (centres undefined),105.4

row,SMILES,Percent Effect [%]
1,CC(C)CCC1=NC2(CCN(C(=O)N3CCN(C)CC3)CC2)C(=O)N1,15.84
2,O=C(Cc1ccc(F)cc1Cl)N1C[C@@H](CN2CCC(O)CC2)[C@@H](CO)C1,-45.53
3,CN(Cc1cc(C(C)(C)C)n[nH]1)C(=O)c1ccccc1C1CCNC1 (centres undefined),27.35
4,Cc1cccc(CN2CCc3ncnc(C)c3CC2)n1.O=C(O)C(F)(F)F,-2.689
5,CN(C)C(=O)Cc1nc(CN2CCCC2Cn2cncn2)cs1 (centres undefined),-5.183
6,Cc1n[nH]c(CN2CCN(Cc3ccccc3)[C@@H]3CS(=O)(=O)C[C@@H]32)n1,-3.3
7,CC(NC(=O)NC1CCN(Cc2ccncc2)CC1)c1ccccc1F (centres undefined),-8.351
8,CC(C)N1CCO[C@@H]2CN(C(=O)NCc3ccccc3)CC[C@@H]2C1.O=C(O)C(F)(F)F,99.72
9,CCn1ccnc1-c1nc2cc(S(=O)(=O)N3CCCC3)ccc2n1C,-1.841
10,O=C(Nc1cn[nH]c1)N(CCCO)C1CCc2ccccc21 (centres undefined),-15.52
11,CC(NCc1cnc(C2CCC2)s1)c1ccccc1-n1cccn1 (centres undefined),-10.15
12,Cc1cc(C(=O)NCc2ccc(F)cc2)c2c(C3CCCN3)noc2n1 (centres undefined),101.4
13,Cc1ccsc1C(=O)NCc1cccnc1N(C)CCc1ccccn1,-9.716
14,Cn1cc(CN2C[C@H]3CCC[C@@]3(COCC3CC3)C2)cn1.O=C(O)C(F)(F)F,101.6
15,Cn1ncc2c(=O)[nH]c(CN(Cc3ccco3)C3CCCC3)nc21,8.263
16,Cc1nc(N)ncc1C(=O)N1CCCC1(C)C(=O)N(C)C (centres undefined),88.37
17,CCn1ccnc1CN1CCN(C(C)C(=O)NC2CCCCC2)CC1 (centres undefined),-10.14
18,COCCOc1ccc(-c2noc([C@@H]3CCCN3)n2)cn1,7.967
19,O=C1CNc2ncnc(Nc3cnn(Cc4ccccc4F)c3)c2N1,112.6
20,CCn1nc(CNC(=O)C2CC(=O)N(C3CCCC3)C2)c2ccccc21 (centres undefined),-24.02
21,COc1cc(C)ccc1OCC(=O)NS(=O)(=O)c1ccc(Br)s1,133.3
22,Cc1ccc(NC(=O)CNC(C)CN2CCOCC2)c(F)c1 (centres undefined),11.35

row,SMILES,Percent Effect [%]
1,Cc1cc(C(=O)NCc2ccc(N3CCCC(C(N)=O)C3)cc2)no1 (centres undefined),-5.438
2,COc1cccc(-c2ccnc3nc(N4CCCCC4)[nH]c(=O)c23)c1,120.5
3,COCCNC(=O)NCc1cc(-c2cccs2)n(C2CCCC2)n1,108.7
4,c1csc(-c2nc(CNC3CCc4ncnn4C3)cs2)c1 (centres undefined),-10.85
5,O=C(O)C(F)(F)F.O=C([C@H]1CN(Cc2ccccc2F)C[C@H]2OCC[C@@H]12)N1CCCO1,3.627
6,COc1ccc(CN2C[C@H]3CC[C@](O)(c4ccc(C)cn4)[C@H]3C2)c(F)c1.O=C(O)CC(O)(CC(=O)O)C(=O)O,-13.42
7,O=C(c1ccc(O)nc1)N1CCC(Nc2cccnn2)CC1,95.42
8,CC(=O)N[C@@H]1CN(Cc2nccn2C)C[C@H]1c1ccc(C)cc1,-2.996
9,CS(=O)(=O)NCCC1CCCN(Cc2ccccc2F)C1 (centres undefined),-31.18
10,Oc1ccc(-c2c(-c3ccccc3)ncn2C[C@H]2CCCN2)cc1,-6.352
11,CC(C)(C)CN1CCOC[C@H]1c1nc(-c2cccc(F)c2)c[nH]1,4.483
12,CNC(=O)c1c(C)cccc1NCC(=O)Nc1cc(C)nn1C,-2.295
13,Cc1nc(O)ccc1C(=O)N1CCCC1c1nc(-c2ccccc2)n[nH]1 (centres undefined),-6.533
14,CNC(=O)c1cccc(NCCOc2ccc(CC#N)cc2)c1C,12.16
15,Cc1noc(C2CCCN(C(=O)c3cc(Cl)ccc3F)C2)n1 (centres undefined),-1.909
16,CC(=O)N(C)c1nc(Cn2nnnc2C(C)(C)C)cs1,75.49
17,Cc1ccc(C(=O)N2CCSCC2)cc1NC(C)C,-20.08
18,CCn1ncc(S(=O)(=O)N2CCCC3(CC=CNC3=O)C2)c1C (centres undefined),120.2
19,CC(C(=O)Nc1ccnn1C(C)C)N1CCCN(c2nccs2)CC1 (centres undefined),10.48
20,COCCCC1(CO)CCCN(C(=O)c2cnc3c(c2)CCCC3)C1 (centres undefined),-5.76
21,Cc1nn2c(N3CCC(O)CC3)cc(-c3ccccc3)nc2c1C,1.799
22,COc1cc(OC)nc(N2CCC3(CC2)OCCCC3O)n1 (centres undefined),-8.22

row,SMILES,Percent Effect [%]
1,Cc1nnc(NCc2ccc(F)cc2)o1,4.213
2,N#Cc1ccc(N2CCC3(CC2)CC(OCc2cccnc2)CO3)cc1.O=C(O)C(F)(F)F (centres undefined),6.886
3,COC(=O)CCC(=O)N1CCC2(CN(Cc3ccc(Cl)cc3)C2)C1,100.4
4,Cc1cccc(OCC(=O)NS(=O)(=O)Cc2ccccc2)c1,1.498
5,O=C(CN1CCCC(Cn2cncn2)C1)NCCOc1ccccc1 (centres undefined),-8.945
6,O=C(C1=CCCC1)N1C[C@H](Oc2cccnc2)[C@H]2OCCC[C@H]21,9.91
7,COCCC(=O)N1Cc2[nH]nc(COc3cccnc3)c2C1,-7.677
8,CC(C)n1cc(CN2CCCN(C(=O)c3ccc[nH]3)CC2)cn1,-9.453
9,Cc1[nH]nc(CCC(=O)N2C[C@H]3CC[C@@H]2CN(C(=O)N(C)C)C3)c1C,-18.31
10,CC(=O)N1Cc2nc(C(=O)NCCc3cccnc3)oc2C1,-18.72
11,O=C(O)C(F)(F)F.O=S(=O)(C1CC1)N1CCC2(CC1)CN(Cc1nccs1)CCO2,4.912
12,CCN1CCC(NC(=O)Cc2csc(C(C)(C)C)n2)CC1,4.843
13,CCN(C(=O)Nc1cccnc1OC)C1CC1,-1.512
14,COc1ccc(CN2CCCC(N3CCCC3)C2)cc1Cn1cncn1 (centres undefined),15.57
15,Cc1cc(CN(C)C(=O)NC(C)Cc2ccc(O)cc2)no1 (centres undefined),12.34
16,Cc1cc(C)n(CC2CCCN2CC(=O)N(C)C)n1 (centres undefined),-0.9617
17,Cn1cc(C(O)CNC(=O)c2cc(Br)ccc2Cl)cn1 (centres undefined),133.1
18,COCC(=O)NCc1cc(=O)n2c(n1)CN(Cc1ccccc1)CCC2.O=C(O)C(F)(F)F,93.29
19,O=S(=O)(N1CCOCC1)N1CCCC(c2ccccn2)C1 (centres undefined),113
20,CC[C@@]1(O)CCN(Cc2cc(C3CCCCC3)no2)C[C@H]1O,5.851
21,Cc1ccc(N2C[C@H]3CCC[C@@H](CN(C)C)[C@H]3C2)nn1.O=C(O)C(F)(F)F,-2.322
